One may read the inhibition as the relative decrease from the control value, in per cent.

For assay [1], the target named is Dual specificity protein kinase CLK3 (Homo sapiens) (UniProt P49761). To be noted: at 1 µM.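 Note: each value is the mean inhibition of CLK3.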
Assay [2] addresses Dual specificity tyrosine-phosphorylation-regulated kinase 1A (Homo sapiens) (UniProt Q13627). The settings on record: at 0.1 µM.
For assay [3] the target is unchanged. To be noted: at 1 µM.
Assay [4] concerns the target Dual specificity tyrosine-phosphorylation-regulated kinase 1B (Homo sapiens) (UniProt Q9Y463). To be noted: at 0.1 µM.
Assay [5] shares this target. To be noted: at 1 µM.
Assay [6] deals with T1, Dual specificity tyrosine-phosphorylation-regulated kinase 2 (Homo sapiens) (UniProt Q92630).
T1 sequence (whole entry): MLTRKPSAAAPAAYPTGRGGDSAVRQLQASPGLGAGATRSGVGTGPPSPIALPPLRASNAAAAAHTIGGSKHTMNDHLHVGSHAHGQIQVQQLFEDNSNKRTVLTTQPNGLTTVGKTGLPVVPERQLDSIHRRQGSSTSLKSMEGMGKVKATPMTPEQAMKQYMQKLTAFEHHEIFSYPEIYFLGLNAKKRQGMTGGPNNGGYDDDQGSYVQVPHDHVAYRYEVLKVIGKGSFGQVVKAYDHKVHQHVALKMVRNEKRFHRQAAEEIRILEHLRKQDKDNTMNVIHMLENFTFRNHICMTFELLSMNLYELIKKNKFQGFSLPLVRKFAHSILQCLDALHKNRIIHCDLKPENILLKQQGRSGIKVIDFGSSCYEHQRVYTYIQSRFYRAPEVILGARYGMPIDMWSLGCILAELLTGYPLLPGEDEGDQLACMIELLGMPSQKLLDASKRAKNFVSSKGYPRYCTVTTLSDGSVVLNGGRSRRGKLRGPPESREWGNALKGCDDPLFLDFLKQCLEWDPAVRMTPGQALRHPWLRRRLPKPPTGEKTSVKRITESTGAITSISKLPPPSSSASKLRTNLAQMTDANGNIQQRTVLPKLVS
The settings on record: at 0.1 µM.

For assay [7], the target named is T1, Dual specificity tyrosine-phosphorylation-regulated kinase 2 (Homo sapiens). The settings on record: at 1 µM.
For assay [8], the target named is Glycogen synthase kinase-3 alpha (Homo sapiens) (UniProt P49840). The settings on record: at 0.1 µM.
Chain of Glycogen synthase kinase-3 alpha (Homo sapiens) (P49840 2-483 limits assumed): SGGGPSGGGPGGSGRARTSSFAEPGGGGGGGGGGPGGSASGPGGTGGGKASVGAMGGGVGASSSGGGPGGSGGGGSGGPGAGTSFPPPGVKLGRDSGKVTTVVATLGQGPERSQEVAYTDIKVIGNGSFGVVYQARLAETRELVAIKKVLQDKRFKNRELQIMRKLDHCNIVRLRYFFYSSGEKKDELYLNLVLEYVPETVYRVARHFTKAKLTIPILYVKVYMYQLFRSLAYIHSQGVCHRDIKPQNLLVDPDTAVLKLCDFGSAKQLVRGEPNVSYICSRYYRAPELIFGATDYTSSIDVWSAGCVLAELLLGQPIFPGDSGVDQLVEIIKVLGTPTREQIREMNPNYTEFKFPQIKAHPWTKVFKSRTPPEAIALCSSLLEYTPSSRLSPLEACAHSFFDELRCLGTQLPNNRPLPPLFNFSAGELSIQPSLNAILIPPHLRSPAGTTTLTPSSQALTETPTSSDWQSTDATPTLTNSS
Assay [9] shares this target. The settings on record: at 1 µM.
Assay [10] concerns the target Glycogen synthase kinase-3 beta (Homo sapiens) (UniProt P49841). The settings on record: at 0.1 µM.
Assay [11] has the same target. To be noted: at 1 µM.
Assay [12] concerns the target Homeodomain-interacting protein kinase 1 (Homo sapiens) (UniProt Q86Z02). The settings on record: at 0.1 µM.
The target is the same in assay [13]. The settings on record: at 1 µM.
The target in assay [14] is T2, Homeodomain-interacting protein kinase 4 (Homo sapiens) (UniProt Q8NE63).
T2 sequence (whole entry): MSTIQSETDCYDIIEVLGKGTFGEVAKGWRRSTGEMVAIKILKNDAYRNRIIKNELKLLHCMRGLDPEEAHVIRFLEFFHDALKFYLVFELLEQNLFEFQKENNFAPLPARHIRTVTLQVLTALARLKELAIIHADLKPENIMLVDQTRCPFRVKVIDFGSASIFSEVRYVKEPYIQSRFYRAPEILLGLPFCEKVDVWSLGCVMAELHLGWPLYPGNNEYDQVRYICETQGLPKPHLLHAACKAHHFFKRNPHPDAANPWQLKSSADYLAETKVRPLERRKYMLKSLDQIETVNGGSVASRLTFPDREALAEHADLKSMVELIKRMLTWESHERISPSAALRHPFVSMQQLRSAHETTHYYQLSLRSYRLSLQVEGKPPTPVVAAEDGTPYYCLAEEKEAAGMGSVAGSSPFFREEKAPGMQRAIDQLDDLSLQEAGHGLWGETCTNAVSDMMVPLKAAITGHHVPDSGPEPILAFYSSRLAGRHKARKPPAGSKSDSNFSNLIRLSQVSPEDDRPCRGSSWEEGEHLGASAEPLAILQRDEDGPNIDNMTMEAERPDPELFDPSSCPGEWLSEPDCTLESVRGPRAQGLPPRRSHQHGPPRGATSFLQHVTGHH
To be noted: at 0.1 µM.

For assay [15], the target named is T2, Homeodomain-interacting protein kinase 4 (Homo sapiens). To be noted: at 1 µM.
Assay [16] deals with Mitogen-activated protein kinase 9 (Homo sapiens) (UniProt P45984). The settings on record: at 0.1 µM.
Chain of Mitogen-activated protein kinase 9 (Homo sapiens) (P45984 whole entry, looked up): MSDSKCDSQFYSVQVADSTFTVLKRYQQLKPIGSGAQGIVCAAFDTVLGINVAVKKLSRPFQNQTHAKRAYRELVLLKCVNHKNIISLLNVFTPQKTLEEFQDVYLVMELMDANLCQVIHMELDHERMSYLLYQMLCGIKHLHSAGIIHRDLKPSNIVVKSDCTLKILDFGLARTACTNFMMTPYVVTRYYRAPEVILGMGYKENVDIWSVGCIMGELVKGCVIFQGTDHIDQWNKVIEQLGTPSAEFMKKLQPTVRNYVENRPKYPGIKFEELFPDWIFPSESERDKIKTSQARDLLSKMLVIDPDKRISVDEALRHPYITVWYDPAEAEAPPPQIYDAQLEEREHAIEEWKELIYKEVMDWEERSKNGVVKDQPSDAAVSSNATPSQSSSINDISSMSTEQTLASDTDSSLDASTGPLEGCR
For assay [17] the target is unchanged. The settings on record: at 1 µM.
Assay [18] addresses Mitogen-activated protein kinase 1 (Homo sapiens) (UniProt P28482). The settings on record: at 0.1 µM.
Assay [19] shares this target. To be noted: at 1 µM.
Assay [20] addresses Mitogen-activated protein kinase 3 (Homo sapiens) (UniProt P27361). To be noted: at 0.1 µM.

Chain of Glycogen synthase kinase-3 beta (Homo sapiens) (P49841 whole entry, looked up): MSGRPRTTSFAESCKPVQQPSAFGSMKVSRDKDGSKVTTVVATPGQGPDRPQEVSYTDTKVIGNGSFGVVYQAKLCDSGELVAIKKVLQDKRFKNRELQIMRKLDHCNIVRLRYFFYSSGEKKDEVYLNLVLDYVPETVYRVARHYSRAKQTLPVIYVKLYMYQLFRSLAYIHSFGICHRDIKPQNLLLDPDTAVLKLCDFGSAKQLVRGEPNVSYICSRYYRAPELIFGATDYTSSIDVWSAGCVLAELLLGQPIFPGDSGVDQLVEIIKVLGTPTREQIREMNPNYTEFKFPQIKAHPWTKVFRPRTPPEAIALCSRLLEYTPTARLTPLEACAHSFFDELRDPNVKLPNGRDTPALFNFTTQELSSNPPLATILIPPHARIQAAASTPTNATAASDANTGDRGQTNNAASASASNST
Chain of Homeodomain-interacting protein kinase 1 (Homo sapiens) (Q86Z02 whole entry, looked up): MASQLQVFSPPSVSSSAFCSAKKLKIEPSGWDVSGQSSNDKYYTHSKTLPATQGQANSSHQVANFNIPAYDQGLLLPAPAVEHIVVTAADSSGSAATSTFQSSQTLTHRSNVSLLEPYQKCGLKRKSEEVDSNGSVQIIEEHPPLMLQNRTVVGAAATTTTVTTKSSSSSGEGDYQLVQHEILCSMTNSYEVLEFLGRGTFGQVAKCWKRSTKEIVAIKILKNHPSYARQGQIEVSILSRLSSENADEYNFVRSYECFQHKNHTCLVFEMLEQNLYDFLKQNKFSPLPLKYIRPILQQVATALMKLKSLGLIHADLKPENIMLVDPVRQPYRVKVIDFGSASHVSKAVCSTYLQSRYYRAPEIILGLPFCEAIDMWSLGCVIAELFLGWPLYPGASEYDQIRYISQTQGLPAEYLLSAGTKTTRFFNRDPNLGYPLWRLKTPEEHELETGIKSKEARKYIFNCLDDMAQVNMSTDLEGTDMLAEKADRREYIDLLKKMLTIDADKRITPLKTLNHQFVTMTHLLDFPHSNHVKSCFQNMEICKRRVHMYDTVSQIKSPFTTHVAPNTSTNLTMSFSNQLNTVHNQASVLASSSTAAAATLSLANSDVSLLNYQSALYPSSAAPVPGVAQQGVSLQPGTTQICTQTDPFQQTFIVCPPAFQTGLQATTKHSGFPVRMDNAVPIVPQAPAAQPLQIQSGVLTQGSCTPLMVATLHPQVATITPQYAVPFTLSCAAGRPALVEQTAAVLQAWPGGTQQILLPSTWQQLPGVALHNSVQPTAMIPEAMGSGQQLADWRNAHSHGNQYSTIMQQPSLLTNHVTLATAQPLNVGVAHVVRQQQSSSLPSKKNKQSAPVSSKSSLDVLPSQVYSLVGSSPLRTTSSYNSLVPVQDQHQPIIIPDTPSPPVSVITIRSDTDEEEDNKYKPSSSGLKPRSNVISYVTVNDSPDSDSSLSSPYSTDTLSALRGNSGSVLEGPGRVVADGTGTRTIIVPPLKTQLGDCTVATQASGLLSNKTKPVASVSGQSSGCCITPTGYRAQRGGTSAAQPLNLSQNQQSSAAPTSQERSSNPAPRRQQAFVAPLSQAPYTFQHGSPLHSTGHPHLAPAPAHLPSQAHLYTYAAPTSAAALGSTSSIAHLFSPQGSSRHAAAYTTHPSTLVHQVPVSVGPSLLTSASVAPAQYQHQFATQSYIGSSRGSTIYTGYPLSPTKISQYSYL
Chain of Mitogen-activated protein kinase 1 (Homo sapiens) (P28482 whole entry): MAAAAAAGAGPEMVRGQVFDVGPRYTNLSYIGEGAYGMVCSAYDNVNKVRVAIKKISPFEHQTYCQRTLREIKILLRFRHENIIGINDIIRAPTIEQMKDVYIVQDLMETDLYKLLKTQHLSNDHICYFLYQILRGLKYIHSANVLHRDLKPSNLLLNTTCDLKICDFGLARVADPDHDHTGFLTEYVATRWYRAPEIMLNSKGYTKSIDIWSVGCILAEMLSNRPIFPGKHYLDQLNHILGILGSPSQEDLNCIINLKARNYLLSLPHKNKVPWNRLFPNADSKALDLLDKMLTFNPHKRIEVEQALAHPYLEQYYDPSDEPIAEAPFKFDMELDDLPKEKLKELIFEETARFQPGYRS
Chain of Mitogen-activated protein kinase 3 (Homo sapiens) (P27361 whole entry): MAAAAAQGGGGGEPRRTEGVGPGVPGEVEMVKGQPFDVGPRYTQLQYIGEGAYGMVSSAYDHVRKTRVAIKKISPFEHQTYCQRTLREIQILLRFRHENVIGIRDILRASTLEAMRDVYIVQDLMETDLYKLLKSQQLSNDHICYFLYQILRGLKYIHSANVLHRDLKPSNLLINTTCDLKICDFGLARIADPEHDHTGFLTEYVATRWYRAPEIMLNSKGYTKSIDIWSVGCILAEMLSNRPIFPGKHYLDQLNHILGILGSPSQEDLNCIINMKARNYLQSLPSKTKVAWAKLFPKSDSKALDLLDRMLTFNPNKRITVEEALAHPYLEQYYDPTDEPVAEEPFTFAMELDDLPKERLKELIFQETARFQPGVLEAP
Chain of Dual specificity tyrosine-phosphorylation-regulated kinase 1B (Homo sapiens) (Q9Y463 whole entry, looked up): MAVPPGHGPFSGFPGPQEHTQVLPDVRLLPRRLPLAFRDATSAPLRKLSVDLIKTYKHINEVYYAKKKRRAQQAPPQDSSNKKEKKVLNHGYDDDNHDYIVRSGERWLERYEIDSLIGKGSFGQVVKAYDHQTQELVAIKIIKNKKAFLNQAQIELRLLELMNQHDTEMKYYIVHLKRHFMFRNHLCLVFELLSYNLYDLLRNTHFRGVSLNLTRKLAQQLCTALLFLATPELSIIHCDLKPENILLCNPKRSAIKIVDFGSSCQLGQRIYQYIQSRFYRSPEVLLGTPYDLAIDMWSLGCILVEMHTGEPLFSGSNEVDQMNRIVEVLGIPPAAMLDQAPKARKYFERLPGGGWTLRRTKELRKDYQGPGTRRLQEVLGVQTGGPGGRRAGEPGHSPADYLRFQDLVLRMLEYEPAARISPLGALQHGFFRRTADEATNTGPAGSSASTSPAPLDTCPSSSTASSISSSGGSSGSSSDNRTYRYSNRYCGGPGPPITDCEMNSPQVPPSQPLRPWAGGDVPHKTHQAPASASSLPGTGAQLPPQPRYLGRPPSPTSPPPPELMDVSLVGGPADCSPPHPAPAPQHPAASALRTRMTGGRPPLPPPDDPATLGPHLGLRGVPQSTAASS
Chain of Dual specificity protein kinase CLK3 (Homo sapiens) (P49761 whole entry, looked up): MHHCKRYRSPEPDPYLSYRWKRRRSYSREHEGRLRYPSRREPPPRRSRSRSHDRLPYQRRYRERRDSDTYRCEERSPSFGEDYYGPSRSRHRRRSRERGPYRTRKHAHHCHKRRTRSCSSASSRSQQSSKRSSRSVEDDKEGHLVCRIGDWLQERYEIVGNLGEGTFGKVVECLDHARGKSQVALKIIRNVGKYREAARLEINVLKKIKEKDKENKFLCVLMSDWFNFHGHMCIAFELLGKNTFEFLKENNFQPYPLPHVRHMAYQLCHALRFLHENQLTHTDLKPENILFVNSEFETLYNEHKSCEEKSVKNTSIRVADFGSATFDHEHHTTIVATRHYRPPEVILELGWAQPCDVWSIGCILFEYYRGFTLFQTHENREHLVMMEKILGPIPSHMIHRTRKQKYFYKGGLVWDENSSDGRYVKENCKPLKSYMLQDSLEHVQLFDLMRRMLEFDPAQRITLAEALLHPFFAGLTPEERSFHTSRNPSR

For `Fc1ccc(-c2nn3ccccc3c2-c2ccncc2)cc1`, the inhibition in [1] came out at 0.88%; in assay [2] it was 0.99%; in assay [3] it was 3.18%; in [4], 0.03%; in assay [5] it was 2.03%; in assay [6] it was 0.76%. Besides, the inhibition in [7] was 1.76%; in assay [8] it was 1.02%; in assay [9], 6.14%; in assay [10], 1.33%; in [11], 10.7%; in [12], -1.55%. Further, the inhibition in assay [13] was 0.97%; in [14], -0.72%; in [15], 0.37%; in assay [16] it was 4.3%; in [17] it was 25.4%; in assay [18], 0.83%. The inhibition in assay [19] came to 1.21%; in assay [20], 1.33%.

In the case of `CC(=O)Nc1cccc(C#Cc2cncnc2Nc2ccc(OCc3cccc(F)c3)c(Cl)c2)c1`, the inhibition in assay [1] is 0.73%; in assay [2] it was -0.41%; in [3], 1.4%; in [4], 0.85%; in assay [5] it was -0.33%; in [6] it was 3.61%. In addition, the inhibition in assay [7] was 1.41%; in assay [8] it was 2.72%; in assay [9], 5.35%; in [10], 1.98%; in [11] it was 4.53%; in [12], -1.76%. Also, the inhibition was -0.76% in [13]; 1.24% in assay [14]; 4.47% in [15]; 2.12% in [16]; 3.22% in assay [17]; 2.93% in [18]. Besides, the values for the inhibition in assay [19] and in [20] were 3.14% and 2.14%, respectively.

With `Nc1nc(-c2cccc(Cl)c2)c(-c2ccc3ncccc3n2)s1`, the inhibition in [1] is 3.8%; in [2] it was 6.62%; in assay [3], 31.8%; in [4], -0.12%; in assay [5], 12.7%; in assay [6], 3.16%. In addition, the inhibition in [7] was 5.31%; in assay [8], 3.74%; in assay [9], 11.2%; in [10], 2.21%; in assay [11] it was 7.52%; in assay [12], 2.34%. The inhibition in assay [13] was found to be 6.93%; in assay [14], 2.76%; in assay [15], 13.9%; in assay [16], 5.19%; in [17], 13.9%; in assay [18], 6.28%. Further, the inhibition in assay [19] is 6.55%; in assay [20], 5.26%.

Take `Cc1ccc(O)cc1Nc1ccnc2cc(-c3ccccn3)ccc12`: the inhibition was found to be 2.88% in [1]; 2.56% in [2]; 4.96% in assay [3]; 0.53% in assay [4]; 1.85% in assay [5]; 3.35% in assay [6]. The inhibition in [7] was 5.79%; in assay [8] it was 2.73%; in [9], 6.51%; in [10], 1.23%; in assay [11], 5.65%; in assay [12], 1.24%. Moreover, the inhibition was 5.57% in [13]; 1.19% in assay [14]; 0.77% in assay [15]; 2.32% in assay [16]; 11.5% in assay [17]; -0.57% in assay [18]. For the same molecule, the inhibition in [19] worked out at 4.7%; in assay [20], 1.59%.

Take `CC1=C(C(=O)Nc2cc(Cl)c3[nH]ncc3c2)C(c2ccc(C(F)(F)F)cc2)CC(=O)N1` (stereo not given): the inhibition in assay [1] was 1.64%; in [2] it was 1.66%; in assay [3], 2.44%; in [4], -1.21%; in [5], -0.06%; in assay [6], 2.57%. Also, the inhibition was 2.68% in [7]; 0.24% in assay [8]; -1.53% in assay [9]; 0.14% in assay [10]; 2.19% in assay [11]; -0.91% in assay [12]. Besides, the inhibition in assay [13] is -0.78%; in assay [14], -0.54%; in assay [15], 2.16%; in assay [16] it was 3.86%; in assay [17], 2.16%; in [18] it was 7.37%. In addition, the inhibition turned out to be 35.4% in assay [19] and 6.64% in [20].

On to `COC(=O)Nc1nc2ccc(Oc3ccc(NC(=O)Nc4cccc(Cl)c4)cc3)cc2[nH]1`, for which the inhibition is -1.09% in [1]; -1.75% in [2]; -2.75% in assay [3]; -1.02% in assay [4]; -0.33% in assay [5]; 1.12% in assay [6]. In addition, the inhibition in assay [7] is -2.41%; in [8] it was 3.91%; in [9] it was 3.54%; in [10], 2.92%; in assay [11], 4.55%; in [12] it was -1.97%. Also, the inhibition in [13] is -0.94%; in [14] it was 2.35%; in assay [15] it was 14.8%; in assay [16] it was 1.98%; in assay [17], 5.76%; in [18], 1.02%. Moreover, the inhibition in assay [19] is 1.55%; in [20], -0.95%.

`COc1cc(/C=N/Nc2ncnc3[nH]ncc23)ccc1O`: the inhibition in assay [1] turned out to be 13.2%; in assay [2] it was 12.5%; in assay [3] it was 45.1%; in [4], 6.29%; in [5] it was 31.6%; in assay [6], 7.46%. Moreover, the inhibition in [7] was 44.8%; in [8], 9.63%; in assay [9], 41.7%; in assay [10], 7%; in assay [11] it was 24.5%; in [12] it was 9.37%. For the same molecule, the inhibition in assay [13] is 39.4%; in assay [14], 5.91%; in assay [15], 23%; in assay [16], 1.89%; in assay [17], 5.5%; in assay [18], 3.68%. Besides, the values for the inhibition in assay [19] and in assay [20] were 4.72% and 2.18%, respectively.

For the origin of these results see ChEMBL document CHEMBL1961873, “Compounds: GSK PKIS; Assays: Nanosyn kinase panel” (2012).
